# Measured values as given in PubChem BioAssay (NCI).
# This is part of a sample that, as a whole, favours compounds with a hit. Of some 83,000 tested, about 20% had one in any assay.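 Compound tested at a single concentration for 48 hours in 96-well plates; a percent growth value below 10 was scored as active.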 Values without a mark were called inactive. Activity calls are given as the source filed them.
# Tested on: HL-60(TB) leukemia
# Test: NCI-60 one-dose screen, 48 h (100 = growth as untreated, 0 = no growth, -100 = all killed)
# Conditions: 10 µM unless noted
row,SMILES,growth
1,CCN1C(=O)N(CC)C2C1NN=c1s/c(=C3\C(=O)N(CCc4ccccc4)c4ccccc43)c(=O)n12 (stereo not given),-46.1% (active)
2,O=C(CSc1nc2ccccc2[nH]1)Nc1ccc(-c2nc3ccccc3s2)c(Cl)c1,62%
3,CC(C)C1=NOC(=O)C1=Cc1cn(-c2ccco2)nc1-c1ccccc1,3.89% (active)
4,Clc1ccc2[nH]c3c(NCCCN4CCOCC4)ncnc3c2c1,36.3%
5,COc1cc2c(cc1OCCCCCCN1CCN(CC(=O)Nc3ccc(Cl)cc3C(=O)c3ccccc3Cl)CC1)N=CC1CCCN1C2=O (stereo not given),-85.8% (active)
6,Cn1cc(-c2nonc2-c2cn(C)c3ccccc23)c2ccccc21,-27% (active)
7,N#CC1=C(N)Oc2ccc3ccccc3c2C1c1ccc([N+](=O)[O-])cc1 (stereo not given),39.8%
8,COc1ccc(-c2oc(=O)ccc2-c2cc(OC)c(OC)c(OC)c2)cc1F,44.6%
9,CN1CCN(Cc2ccc(NC(=O)c3cncc(C#Cc4cnc(N)c5cnccc45)c3)cc2C(F)(F)F)CC1,-25% (active)
10,CNC(=O)c1ccccc1Nc1nc(Nc2cc(OC)c(OC)c(OC)c2)ncc1Br,19%
11,O=C1c2ccccc2C(=O)c2sc(Nc3ccc(Cl)cc3)nc21,-10.8% (active)
12,CCCNC(=O)Oc1ccc(/C(=C(\C)c2ccccc2)c2ccc(OCCCN(C)C)cc2)cc1,65.3%
13,CCOC(=O)c1ccc(C(C)(C)C)cc1,90.4%
14,CCN(CC)CCS(=O)(=O)CCNc1ccnc2cc(Cl)ccc12,-22.5% (active)
15,CCN(CC)Cc1cc(Nc2nc(NC3CCC(N(C)C)CC3)c3ccccc3n2)ccc1OC (stereo not given),69%
16,NC(=O)N/N=C\c1ccco1,102%
17,c1ccc2cc(C[n+]3ccn(CCCCCCCn4cc[n+](Cc5ccc6ccccc6c5)c4)c3)ccc2c1,32.9%
18,Cc1ccc(C)c2c1CCC2=O,134%
19,C=C[C@@H]1C[C@@H]2Cc3c(C)cc(C)cc3N1O2,0.0364% (active)
20,CCOc1ccc(NC(=O)CSc2oc(-c3ccccc3)nc2S(=O)(=O)c2ccc(C)cc2)cc1,65.6%

row,SMILES,growth
1,Cc1ccc(S(=O)(=O)N(CCc2ccc(Cl)cc2)S(=O)(=O)c2ccc(C)cc2)cc1,85.3%
2,Cc1c2c(cn1Cc1ccccc1)CCc1cn(C)nc1-2,63.4%
3,O=S(=O)(O)CCl,94.7%
4,CCOc1cc2ncc(C#N)c(Nc3ccc(OCc4cccc(F)c4)c(Cl)c3)c2cc1NC(=O)CCCCC1CCSS1 (stereo not given),108%
5,O=C(CCc1nnc2sc(-c3ccc(Cl)cc3Cl)nn12)c1nc2ncccc2[nH]1,3.13% (active)
6,O=C1C=C(O)C(=O)C(CC2=C(O)C(=O)C=C(O)C2=O)=C1O,102%
7,CN(CCOc1ccc(CC2SC(=O)NC2=O)cc1)c1ccccn1 (stereo not given),128%
8,Nc1nc(N)c2c(ccc3c2ccn3Cc2cccc([N+](=O)[O-])c2)n1,8.38% (active)
9,O=C(Cc1ccc(/C=C/C(=O)c2ncc[nH]2)cc1)Nc1ccc(Br)cc1,0.0282% (active)
10,CC(CN1CCN(CC(C)Nc2ccnc3cc(Cl)ccc23)CC1)Nc1ccnc2cc(Cl)ccc12 (stereo not given),19.8%
11,CC1CN(CCCOC(=O)Nc2ccc(Cl)cc2)CCN1C(C)(C)C (stereo not given),96.1%
12,CC(=O)Oc1ccc(Nc2c3ccccc3nc3ccccc23)cc1,-5.02% (active)
13,Cc1scc2c1N(C(=O)CN1CCN(C)CC1)c1ccccc1NC2=O,121%
14,CCCCn1sc(=O)n(Cc2ccc(CNC(=O)OCc3ccc4c(Cl)cc(Cl)c(O)c4n3)cc2)c1=O,67.9%
15,Clc1cccc(Cl)c1/C=C/c1cc(/C=C/c2c(Cl)cccc2Cl)[nH]n1,12.6%
16,C=C1C(=O)O[C@H]2[C@H]1CC/C(CNC(=O)/C=C/c1cc(OC)c(OC)c(OC)c1)=C\CC[C@@]1(C)O[C@@H]21,-33.3% (active)
17,CCCCn1c(-c2ccc(C(=O)O/N=C(\N)c3ccc4c(c3)OCO4)cc2)nc(-c2ccccc2)c1-c1ccccc1,-52.4% (active)
18,Cc1ccc(C)c2c(C)c(C(=O)Nc3cccc(-n4cccn4)c3)oc12,87.9% [50 µM]
19,CO[C@H]1/C=C/C=C/C=C/C[C@H](OC(=O)[C@@H](C)NC(=O)C2CCCCC2)[C@H](C)[C@@H](O)/C(C)=C\CCC2=CC(=O)C=C(NC(=O)C1)C2=O,-26.6% (active)
20,CCC1(CC)C(OC)NC(Br)=C(C#N)C1(C#N)C(N)=O (stereo not given),93.1%
